Test results reported in PubChem BioAssay (NCATS).
Results filed as inconclusive are left out. Activity calls are given as the source filed them. Unless noted, the call rests on the fitted dose curve; in most records, active means well fitted curve in the direction sought with a large enough effect; inconclusive means small, poorly fitted or top-dose-only effect, or another doubt; inactive means no such curve, though single readings can be large; an effect the other way counts as inactive or inconclusive.

Tests used:
[1] = target: Lysosomal acid glucosylceramidase (Homo sapiens) (UniProt P04062); test: Glucocerebrosidase-p2 (AID 348; in the data active means potency below about 10 µM; further: potency means the concentration at half of the fitted maximal effect); details: purified GBA, blue fluorogenic substrate, 40 min
Sequence of Lysosomal acid glucosylceramidase (Homo sapiens) (P04062 whole entry, looked up): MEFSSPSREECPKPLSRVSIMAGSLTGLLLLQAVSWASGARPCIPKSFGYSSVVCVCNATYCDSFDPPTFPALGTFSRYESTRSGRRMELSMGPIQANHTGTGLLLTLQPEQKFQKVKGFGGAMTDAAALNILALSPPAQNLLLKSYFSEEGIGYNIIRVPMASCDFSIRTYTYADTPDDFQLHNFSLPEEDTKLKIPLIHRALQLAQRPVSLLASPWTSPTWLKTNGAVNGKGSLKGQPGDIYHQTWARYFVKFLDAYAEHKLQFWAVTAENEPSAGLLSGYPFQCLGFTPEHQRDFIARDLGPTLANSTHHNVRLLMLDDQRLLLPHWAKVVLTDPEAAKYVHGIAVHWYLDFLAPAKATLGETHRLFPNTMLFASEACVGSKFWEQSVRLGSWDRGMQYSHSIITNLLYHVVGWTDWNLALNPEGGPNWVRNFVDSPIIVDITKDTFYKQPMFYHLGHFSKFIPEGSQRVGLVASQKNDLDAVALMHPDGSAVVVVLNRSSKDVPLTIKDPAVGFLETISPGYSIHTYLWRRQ
Method in brief: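 Normal human glucocerebrosidase (0.2 nM) with blue fluorogenic substrate (80 uM final) in citrate/phosphate pH 5.9 with 10mM sodium taurocholate, 0.01% tween-20; 40 min RT, NaOH/glycine stop; fluorescence Ex 365/Em 440; AC50 from a titration from 0.6 nM upwards.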

[2] = AP1 Signaling Pathway (AID 357; active means well fitted curve in either direction with a large enough effect, not every such curve was filed as active;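 further: ME-180 reporter cells stimulated with EGF at its EC50 level; on the % scale 0 is the no-effect control and ±100 the full control effect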); details: ME-180 AP-1-bla reporter, EGF-induced, beta-lactamase ratio, 5 h; at 7.69 µM (top of the series) unless noted
Method in brief: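 Cells are seeded overnight, exposed to compound titrations and an EC50 level of EGF for 5 hours at 37 °C, then loaded with CCF4 dye for 2.5 hours. Beta-lactamase activity under the AP-1 element is read as a blue/green ratio.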

[3] = target: Cytochrome P450 1A2 (Homo sapiens) (UniProt P05177); test: p450-cyp1a2 (AID 410; calls by dose curve;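 further: -100% = full effect of reference inhibitor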); details: recombinant CYP1A2, luciferin-ME demethylation, luminescence; series mostly up to 11.4 µM
Sequence of Cytochrome P450 1A2 (Homo sapiens) (P05177 whole entry, looked up): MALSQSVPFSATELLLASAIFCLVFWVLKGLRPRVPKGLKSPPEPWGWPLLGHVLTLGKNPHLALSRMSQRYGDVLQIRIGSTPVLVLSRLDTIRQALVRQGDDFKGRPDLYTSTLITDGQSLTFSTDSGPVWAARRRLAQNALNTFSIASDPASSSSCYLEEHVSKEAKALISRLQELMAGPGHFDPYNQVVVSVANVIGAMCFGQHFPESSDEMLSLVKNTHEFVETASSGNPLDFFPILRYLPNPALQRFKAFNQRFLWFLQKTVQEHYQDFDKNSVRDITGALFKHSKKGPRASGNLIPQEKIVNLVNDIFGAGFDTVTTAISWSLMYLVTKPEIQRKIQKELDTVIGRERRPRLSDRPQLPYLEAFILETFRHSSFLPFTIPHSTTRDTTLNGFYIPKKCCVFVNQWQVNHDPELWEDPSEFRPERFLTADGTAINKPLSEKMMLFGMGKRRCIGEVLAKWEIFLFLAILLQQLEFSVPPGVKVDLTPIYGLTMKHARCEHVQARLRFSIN
Method in brief: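 O-Demethylation of luciferin 6' methyl ether by human CYP1A2 is monitored as luciferase luminescence. Substrate sits at Km (100uM); enzyme is 20nM. Values are scaled to 57 uM furafylline as maximal inhibition.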

[4] = Stat Signaling Pathway (AID 446; active means well fitted curve in either direction with a large enough effect, not every such curve was filed as active;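 further: ME-180 cervical cancer cells given 40 pM IL-6 alongside compound; SIE-controlled beta-lactamase reporter measured as 460/530 nm FRET emission ratio; on the % scale 0 is the no-effect control and ±100 the full control effect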); details: ME-180 (cervical carcinoma) SIE beta-lactamase reporter, IL-6 stimulated, 5 h; at 7.69 µM (top of the series) unless noted
Method in brief: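 Compound effects on IL-6-induced STAT reporter activity were measured in ME-180 cells. After overnight culture, cells were co-treated with 40 pM IL-6 for 5 hrs before beta-lactamase substrate loading at room temperature.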

[5] = target: Glucocorticoid receptor (Homo sapiens) (UniProt P04150); test: GR-GFP Redistribution (AID 450;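 active means compounds whose dose series gives a full or clear partial fitted curve of increased nuclear translocation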; further: potency means the concentration at half of the fitted maximal effect); details: U2OS GR-GFP nuclear translocation, laser cytometry, 2 h
Sequence of Glucocorticoid receptor (Homo sapiens) (P04150 whole entry, looked up, the tested form may be a part): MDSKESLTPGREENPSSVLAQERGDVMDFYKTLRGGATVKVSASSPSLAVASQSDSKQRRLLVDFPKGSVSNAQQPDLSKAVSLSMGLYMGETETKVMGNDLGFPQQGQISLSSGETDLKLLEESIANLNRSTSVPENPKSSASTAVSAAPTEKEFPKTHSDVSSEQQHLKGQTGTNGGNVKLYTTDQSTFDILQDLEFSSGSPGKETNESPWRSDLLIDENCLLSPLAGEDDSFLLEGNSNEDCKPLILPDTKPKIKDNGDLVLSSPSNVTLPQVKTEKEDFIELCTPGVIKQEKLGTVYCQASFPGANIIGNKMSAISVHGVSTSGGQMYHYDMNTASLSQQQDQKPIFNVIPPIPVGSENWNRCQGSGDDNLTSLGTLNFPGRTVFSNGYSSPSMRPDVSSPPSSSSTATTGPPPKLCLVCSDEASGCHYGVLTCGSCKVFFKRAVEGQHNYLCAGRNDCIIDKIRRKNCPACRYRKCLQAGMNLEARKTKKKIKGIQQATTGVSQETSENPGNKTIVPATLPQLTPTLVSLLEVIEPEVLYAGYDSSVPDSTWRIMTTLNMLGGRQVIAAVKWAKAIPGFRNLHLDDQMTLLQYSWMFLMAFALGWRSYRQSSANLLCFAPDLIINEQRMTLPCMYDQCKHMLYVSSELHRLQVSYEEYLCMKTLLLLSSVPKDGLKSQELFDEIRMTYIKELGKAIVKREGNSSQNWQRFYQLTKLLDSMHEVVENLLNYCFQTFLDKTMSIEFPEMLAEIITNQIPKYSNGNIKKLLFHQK

[6] = target: Glucocorticoid receptor (Homo sapiens) (UniProt P04150); test: GR-EFC Redistribution (AID 451; calls by dose curve; further: potency means the concentration at half of the fitted maximal effect); details: CHO-K1 GR-EFC translocation, beta-gal luminescence, 2 h
Method in brief: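 CHO-K1 cells expressing nuclear EA and GR-ED fragments of b-gal; compounds titrated up to 46 uM final, 2 h at 37 C. GR nuclear translocation read as complemented b-gal luminescence after 1 h RT detection.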

[7] = target: Mitogen-activated protein kinase 10 (Mus musculus) (UniProt Q61831); test: JNK3 AlphaScreen Assay (AID 530; active means well fitted curve in either direction with a large enough effect, not every such curve was filed as active;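 further: kinase came from lysate of stimulated human HepG2 cells; signal reports phosphorylation of biotinylated GST-cJun 1-79 at Ser73 with 10 µM ATP; on the % scale 0 is the no-effect control and ±100 the full control effect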); details: JNK3 lysate, c-Jun phosphorylation; series mostly up to 57.1 µM
Method in brief: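 Activity was read by AlphaScreen after JNK3-containing HepG2 lysate (cytokine pre-activated) phosphorylated biotinylated GST-cJun with 10 uM ATP at room temperature. Phospho-Ser73 cJun antibody with Protein-A acceptor beads provided detection.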

[8] = target: 3',5'-cyclic-AMP phosphodiesterase 4B (Homo sapiens) (UniProt Q07343); test: qHTS Assay for Inhibitors of PDE-IV (AID 607; active means well fitted activation curve with a large enough effect in the main read-out, with a control signal flat, not every such curve was filed as active; further: % of control where 0% means no effect); details: HEK293 ACTOne CNG channel cells, membrane potential fluorescence; series mostly up to 22.9 µM
Sequence of 3',5'-cyclic-AMP phosphodiesterase 4B (Homo sapiens) (Q07343 whole entry, looked up): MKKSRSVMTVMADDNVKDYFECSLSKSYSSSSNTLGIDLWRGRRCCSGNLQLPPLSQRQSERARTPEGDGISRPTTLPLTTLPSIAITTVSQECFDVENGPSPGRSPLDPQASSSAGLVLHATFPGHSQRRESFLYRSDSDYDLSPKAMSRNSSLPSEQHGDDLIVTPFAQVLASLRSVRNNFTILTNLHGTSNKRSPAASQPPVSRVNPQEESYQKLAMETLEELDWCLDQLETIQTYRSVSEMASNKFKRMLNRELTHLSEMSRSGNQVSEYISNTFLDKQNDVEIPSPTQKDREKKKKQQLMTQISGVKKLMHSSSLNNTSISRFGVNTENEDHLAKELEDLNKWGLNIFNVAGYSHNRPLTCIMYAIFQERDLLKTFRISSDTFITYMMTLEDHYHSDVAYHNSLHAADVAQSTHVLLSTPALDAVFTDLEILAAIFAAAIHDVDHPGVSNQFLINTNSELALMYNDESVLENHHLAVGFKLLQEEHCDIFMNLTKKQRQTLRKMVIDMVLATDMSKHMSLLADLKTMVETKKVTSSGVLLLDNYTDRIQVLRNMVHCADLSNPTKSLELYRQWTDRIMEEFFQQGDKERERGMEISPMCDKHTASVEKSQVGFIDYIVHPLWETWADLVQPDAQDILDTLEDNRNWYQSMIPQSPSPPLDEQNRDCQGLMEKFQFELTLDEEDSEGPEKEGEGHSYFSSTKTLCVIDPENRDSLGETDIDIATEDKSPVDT
Method in brief: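 ACTOne HEK293 cells carry a modified cAMP-gated CNG channel and express endogenous PDE4; plated 1000 cells/well, compounds up to 22.9 uM final. Membrane-potential dye fluorescence (ex 535/em 590) was read; parental cells received 10 uM forskolin + 100 uM RO 20-1724.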

[9] = target: ATP-dependent 6-phosphofructokinase (Trypanosoma brucei brucei) (UniProt O15648); test: qHTS Assay to Find Inhibitors of T. brucei phosphofructokinase: hit validation (AID 492961); further: on the % scale 0 is the no-effect control and ±100 the full control effect; details: T. brucei PFK, ADP-Glo luminescence; series mostly up to 51.4 µM
Sequence of ATP-dependent 6-phosphofructokinase (Trypanosoma brucei brucei) (O15648 whole entry, looked up): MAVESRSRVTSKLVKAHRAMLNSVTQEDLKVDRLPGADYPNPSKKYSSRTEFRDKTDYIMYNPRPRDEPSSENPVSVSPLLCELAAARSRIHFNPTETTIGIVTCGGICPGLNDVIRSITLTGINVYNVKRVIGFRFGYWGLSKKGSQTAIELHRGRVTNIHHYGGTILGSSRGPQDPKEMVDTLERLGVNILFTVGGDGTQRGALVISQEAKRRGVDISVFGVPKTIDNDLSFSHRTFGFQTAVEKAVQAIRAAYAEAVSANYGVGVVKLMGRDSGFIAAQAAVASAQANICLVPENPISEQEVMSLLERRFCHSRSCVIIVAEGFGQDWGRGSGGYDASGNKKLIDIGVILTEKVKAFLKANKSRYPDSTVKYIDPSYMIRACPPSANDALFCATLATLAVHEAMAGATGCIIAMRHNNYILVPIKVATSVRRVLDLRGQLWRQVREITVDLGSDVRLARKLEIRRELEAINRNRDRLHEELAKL
Method in brief: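 Luminescence from ADP-Glo reports ADP generated as T. brucei PFK (1.25 nM) phosphorylates 0.5 mM fructose-6-phosphate using 0.1 mM ATP. Reactions ran 45 min at room temperature, pH 8.0.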

[10] = target: Ubiquitin carboxyl-terminal hydrolase 1 (Homo sapiens) (UniProt O94782); test: Inhibitors of USP1/UAF1: Pilot qHTS (AID 504865); details: purified USP1/UAF1, Ub-rhodamine cleavage fluorescence; series mostly up to 114 µM;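 further: rhodamine fluorescence freed from ubiquitin-rhodamine substrate followed over time; top concentration of the series differs between compounds; on the % scale 0 is the no-effect control and ±100 the full control effect; nearly all actives have a fitted effect of over 35% in size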
Sequence of Ubiquitin carboxyl-terminal hydrolase 1 (Homo sapiens) (O94782 whole entry, looked up): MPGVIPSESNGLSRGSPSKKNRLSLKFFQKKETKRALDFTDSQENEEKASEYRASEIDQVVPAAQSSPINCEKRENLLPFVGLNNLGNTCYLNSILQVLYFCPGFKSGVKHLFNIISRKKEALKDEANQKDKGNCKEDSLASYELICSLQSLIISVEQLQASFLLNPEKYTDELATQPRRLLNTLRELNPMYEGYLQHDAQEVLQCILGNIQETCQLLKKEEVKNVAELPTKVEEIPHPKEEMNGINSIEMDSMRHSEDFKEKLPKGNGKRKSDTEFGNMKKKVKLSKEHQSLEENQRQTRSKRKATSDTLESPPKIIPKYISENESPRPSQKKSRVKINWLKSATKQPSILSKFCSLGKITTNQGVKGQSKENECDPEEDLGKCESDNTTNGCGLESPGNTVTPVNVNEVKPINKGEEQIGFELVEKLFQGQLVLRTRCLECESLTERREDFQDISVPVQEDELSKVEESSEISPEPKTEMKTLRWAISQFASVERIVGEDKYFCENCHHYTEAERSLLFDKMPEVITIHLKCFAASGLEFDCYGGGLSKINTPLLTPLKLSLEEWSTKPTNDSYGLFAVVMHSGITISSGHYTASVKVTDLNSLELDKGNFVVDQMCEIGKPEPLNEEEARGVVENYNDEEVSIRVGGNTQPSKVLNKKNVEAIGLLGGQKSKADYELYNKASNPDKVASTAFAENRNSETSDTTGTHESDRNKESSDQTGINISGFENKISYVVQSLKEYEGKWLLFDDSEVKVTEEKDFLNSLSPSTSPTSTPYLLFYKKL
Method in brief: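 USP1/UAF1 complex (1nM) preincubated with compound 15 min at room temperature, then Ub-Rho substrate (150nM final) added. Fluorescence read kinetically at 480/540 nm, 6 reads every 60 seconds. Buffer: 50mM HEPES pH 7.8, 0.5mM EDTA, 0.1 mg/ml BSA, 1mM TCEP, 0.01% Tween-20.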

[11] = target: Luciferin 4-monooxygenase (Photinus pyralis) (UniProt P08659); test: Biochemical firefly luciferase enzyme assay for NPC (AID 624030);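 further: purified P. pyralis luciferase at 10 nM with luciferin and ATP substrate; 0% = DMSO and -100% = full luciferase inhibition by PTC124 control; nearly all actives have a fitted effect of over 70% in size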; details: purified P. pyralis luciferase, luminescence, 5 min; series mostly up to 58.6 µM
Sequence of Luciferin 4-monooxygenase (Photinus pyralis) (P08659 whole entry, looked up): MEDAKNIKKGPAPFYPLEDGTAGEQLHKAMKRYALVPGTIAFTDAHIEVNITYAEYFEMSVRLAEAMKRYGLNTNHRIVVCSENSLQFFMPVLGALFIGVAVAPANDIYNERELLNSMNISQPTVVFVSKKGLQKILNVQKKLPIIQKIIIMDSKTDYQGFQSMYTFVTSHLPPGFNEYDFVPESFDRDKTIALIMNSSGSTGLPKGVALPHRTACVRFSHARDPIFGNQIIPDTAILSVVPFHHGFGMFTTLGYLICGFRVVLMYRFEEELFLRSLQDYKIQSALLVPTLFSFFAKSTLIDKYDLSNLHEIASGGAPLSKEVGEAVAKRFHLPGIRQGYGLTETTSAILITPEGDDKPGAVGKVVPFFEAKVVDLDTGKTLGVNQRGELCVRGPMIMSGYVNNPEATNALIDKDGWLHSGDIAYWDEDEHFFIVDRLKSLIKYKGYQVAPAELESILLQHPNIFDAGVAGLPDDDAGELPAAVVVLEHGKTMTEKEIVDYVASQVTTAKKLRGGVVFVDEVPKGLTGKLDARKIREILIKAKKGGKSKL
Method in brief: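 Purified P. pyralis luciferase at 10 nM in 50 mM Tris Acetate (final), luminescence read within 5 minutes of enzyme addition to compounds. Activity normalised to PTC124 versus DMSO; concentration-response curves classed by r2, magnitude and activity.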

[12] = S16 Schwann cell viability assay (CellTiter-Glo assay) (AID 624031); details: S16 rat Schwann cells viability, 24 h; series mostly up to 57.5 µM;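 further: cellular ATP luminescence as a viability measure; plate controls were DMSO-treated cells for no effect and cell-free wells for full effect; nearly all actives have a fitted effect of over 70% in size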
Method in brief: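 This viability control uses native rat S16 Schwann cells grown in DMEM plus 10% FBS. After a 24 h compound treatment at 37 °C, CellTiter-Glo luminescence reports ATP content, scaled against DMSO-treated and cell-free wells.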

[13] = S16 Schwann cell PMP22 intronic element firefly luciferase assay (AID 624032); details: S16 rat Schwann cells, PMP22 element FLuc, 24 h; series mostly up to 57.5 µM;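 further: plate controls were DMSO for no effect and PTC124 positive control mean for full effect; nearly all actives have a fitted effect of over 30% in size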
Method in brief: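 Rat S16 Schwann cells stably carrying firefly luciferase driven by a PMP22 intronic element, in 10% FBS, treated 24 h at 37 C. ONE-Glo luminescence normalized to PTC124 control and DMSO (0%); curves classed by r2, magnitude and activity.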

[14] = S16 Schwann cell PMP22 intronic element beta-lactamase assay (AID 624044; calls by dose curve;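 further: 0% = DMSO and -100% = potassium clavulanate positive control; nearly all actives have a fitted effect of over 15% in size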); details: S16 rat Schwann cells, PMP22 element beta-lactamase FRET, 24 h; series mostly up to 38.3 µM
Method in brief: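 Beta-lactamase reporter under a PMP22 intronic regulatory element in stable S16 rat Schwann cells; 24 h compound exposure. 460 nm blue signal normalized between DMSO (0%) and potassium clavulanate, with 535 nm FRET tracking viability; curves classed by r2 and response.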

[15] = qHTS profiling for inhibitors of Plasmodium falciparum proliferation (AID 504749);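 further: 0% = DMSO vehicle and full inhibition = artemisinin control; nearly all actives have a fitted effect of over 60% in size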; details: P. falciparum in erythrocytes, SYBR Green DNA, 72 h, at 28.7 µM (top of the series)
Method in brief: (§1)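 Each compound contacts P. falciparum-infected red blood cells for 72 h at 37 C; lysis buffer (Tris, EDTA, saponin, Triton X, SYBR Green I) is added and fluorescence measured next morning; values normalized to controls.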

7G8 = test: as above; details: P. falciparum in erythrocytes, SYBR Green DNA, 72 h; series mostly up to 28.7 µM
Method in brief: as §1

AA1029 = test: as above; details: P. falciparum in erythrocytes, SYBR Green DNA, 72 h; series mostly up to 28.7 µM
Method in brief: as §1

AS120 = test: as above; details: P. falciparum in erythrocytes, SYBR Green DNA, 72 h; series mostly up to 28.7 µM
Method in brief: as §1

ATS189 = test: as above; details: P. falciparum in erythrocytes, SYBR Green DNA, 72 h; series mostly up to 28.7 µM
Method in brief: as §1

C2A = test: as above; details: P. falciparum in erythrocytes, SYBR Green DNA, 72 h; series mostly up to 28.7 µM
Method in brief: as §1

CP185 = test: as above; details: P. falciparum in erythrocytes, SYBR Green DNA, 72 h; series mostly up to 28.7 µM
Method in brief: as §1

CP191 = test: as above; details: P. falciparum in erythrocytes, SYBR Green DNA, 72 h; series mostly up to 28.7 µM
Method in brief: as §1

CP192 = test: as above; details: P. falciparum in erythrocytes, SYBR Green DNA, 72 h; series mostly up to 28.7 µM
Method in brief: as §1

CP194 = test: as above; details: P. falciparum in erythrocytes, SYBR Green DNA, 72 h; series mostly up to 28.7 µM
Method in brief: as §1

CP201 = test: as above; details: P. falciparum in erythrocytes, SYBR Green DNA, 72 h; series mostly up to 28.7 µM
Method in brief: as §1

CP203 = test: as above; details: P. falciparum in erythrocytes, SYBR Green DNA, 72 h; series mostly up to 28.7 µM
Method in brief: as §1

CP211 = test: as above; details: P. falciparum in erythrocytes, SYBR Green DNA, 72 h; series mostly up to 28.7 µM
Method in brief: as §1

CP217 = test: as above; details: P. falciparum in erythrocytes, SYBR Green DNA, 72 h; series mostly up to 28.7 µM
Method in brief: as §1

CP237 = test: as above; details: P. falciparum in erythrocytes, SYBR Green DNA, 72 h; series mostly up to 28.7 µM
Method in brief: as §1

CP238 = test: as above; details: P. falciparum in erythrocytes, SYBR Green DNA, 72 h; series mostly up to 28.7 µM
Method in brief: as §1

CP247 = test: as above; details: P. falciparum in erythrocytes, SYBR Green DNA, 72 h; series mostly up to 28.7 µM
Method in brief: as §1

CP250 = test: as above; details: P. falciparum in erythrocytes, SYBR Green DNA, 72 h; series mostly up to 28.7 µM
Method in brief: as §1

CP252 = test: as above; details: P. falciparum in erythrocytes, SYBR Green DNA, 72 h; series mostly up to 28.7 µM
Method in brief: as §1

C[N+]1(C)C2CC[C@H]1CC(OC(=O)[C@@H](CO)c1ccccc1)C2 (some centres undefined)
inactive: Potency [1] > 11.4 µM | activity change, negative = inhibition [2] 4% | Potency [3] | activity, negative = inhibition [4] 7.35% | Potency [5] > 46 µM | Potency [6] > 9.22 µM | activity change, negative = inhibition [7] 2.63% [at 11.4 µM] | outcome [8] | outcome [9] | Potency [10] | outcome [11] | outcome [12] | outcome [13] | outcome [14] | activity, negative = inhibition ([15]; parasite line A) 0.517% | activity, negative = inhibition ([15]; parasite line B) -9.85% | Potency (7G8) | Potency (AA1029) | Potency (AS120) | Potency (ATS189) | Potency (C2A) | Potency (CP185) | Potency (CP191) | Potency (CP192) | Potency (CP194) | Potency (CP201) | Potency (CP203) | Potency (CP211) | Potency (CP217) | Potency (CP237) | Potency (CP238) | Potency (CP247) | Potency (CP250) | Potency (CP252)
